Compound activity (PubChem BioAssay)
Pf growth 48h: inhibits P. falciparum growth in the first generation, 48 h; P. falciparum luciferase growth in erythrocytes, 48 h; Potency, µM (doses to about 28.7 µM), inactives show top-dose activity change, negative = inhibition, hits mostly inhibitors; 310,000 tested, 5.9% active; AID 504832; note: potency is the fitted concentration of half-maximal effect; % is set by controls: 0 for no effect and ±100 for the full control effect
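Luciferase-expressing parasites in RBCs, 2% Hct / 0.1% parasitemia final; RPMI 1640 + 0.5% Albumax; 37 C, 5% CO2, one generation; luminescence read-out, lower signal = inhibition.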
Pf growth 96h: inhibits malaria parasite growth, 96 h; P. falciparum luciferase reporter growth, 96 h; 320,000 tested, 6.9% active; Potency, µM (doses to about 28.7 µM), for inactives: top-dose activity change, negative = inhibition, hits mostly inhibitors; note: potency is the fitted concentration of half-maximal effect; % is set by controls: 0 for no effect and ±100 for the full control effect
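96 h incubation, 37 C, 5% CO2, of luciferase-reporter P. falciparum-infected RBCs (2% hematocrit, 0.05% parasitemia final) with test compounds; endpoint luminescence.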
Sm TGR inh: S. mansoni TGR enzyme inhibition; Q962Y6; purified TGR, DTNB reduction, TNB absorbance 405 nm; Potency, µM (top dose mostly 114 µM), inactives show at the highest dose activity change, negative = inhibition, actives largely listed as inhibitors; 360,000 tested, 3% active; note: potency is the fitted concentration of half-maximal effect; % is set by controls: 0 for no effect and ±100 for the full control effect; nearly all actives have a fitted effect of over 60% in size
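Kinetic colorimetric format: TGR-catalysed, NADPH-driven DTNB reduction monitored via TNB absorbance. Enzyme dispensed at 20 nM; compound exposure 15 min at room temperature before reaction start.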
HCV inhibitor: HCV inhibition; Huh7.5.1 HCVcc-Cre infection, luciferase reporter, 44 h; Potency, µM (series often up to 41.8 µM), inactives show top-dose activity change, negative = inhibition, usual class: inhibitors; 340,000 tested, 3.4% active; AID 651820; note: potency is the fitted concentration of half-maximal effect; % is set by controls: 0 for no effect and ±100 for the full control effect
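After 44 h co-culture of compound, cells and HCVcc-Cre (~0.5 moi), substrate is added for 15 min at room temperature and luciferase measured over 15 sec. Cells were seeded at 1,000/well and pre-cultured 4 h.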
SARS PLP yeast: inhibitors of SARS-CoV papain-like protease in yeast | S. cerevisiae expressing SARS-CoV PLpro, growth rescue | Potency, µM (top dose mostly 32.9 µM), for inactives: at the highest dose activity, positive = growth rescue, hits mostly activators | 330,000 tested, 0.19% active | AID 485353; calls by dose curve; note: potency is the fitted concentration of half-maximal effect; 0% is about no effect; nearly all actives have a fitted effect of over 55% in size
HCMV antiviral: inhibitors of human cytomegalovirus | HFF cells, HCMV-luciferase reporter, 72 h; stronger effect = lower value | activity change, negative = inhibition, % at 57.5 µM | 410,000 tested, 4.5% active; in the data active = activity change below about -60%; inconclusive = no clear call, values can overlap the other calls; inactive = above about -39%; note: % is set by controls: 0 for no effect and ±100 for the full control effect
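Steps: HFFs plated, 16 h 37C; compounds added; HCMV-luciferase added to MOI 1 PFU/cell; 72 h 37C; OneGlo reagent, 5 min room temperature; luminescence read, normalized to controls.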
* marks the source's active call; other numbers are inactive results; u = inconclusive; x = not tested or not shown; [ ] = remark or other dose. Rows were chosen to be rich in hits. Some 15% of all compounds tested hit in one or more screens of this group. Unless noted, calls come from the whole dose curve; as a rule, active = well fitted curve in the direction sought with a large enough effect; inconclusive = small, poorly fitted or top-dose-only effect, or another doubt; inactive = no such curve, though single readings can be large; an effect the other way counts as inactive or inconclusive.

SMILES | Pf growth 48h | Pf growth 96h | Sm TGR inh | HCV inhibitor | SARS PLP yeast | HCMV antiviral
CC(C)CNS(=O)(=O)c1ccc(CCC(=O)NCc2ccco2)cc1 | -14% | x | 45µM* | 8% | 17% | -9
O=C(CSc1cn[nH]n1)Nc1ccccc1C(=O)O | 7% | 22% | 0% | 8% | -6% | -27
Cc1onc(-c2ccccc2Cl)c1C(=O)Nc1ccccc1 | -10% | -15% | -7% | -5% | 3% | -9
CCOC(=O)c1sc(NC(=O)Cn2nnc3sc4c(c3c2=O)CCC(C(C)(C)C)C4)nc1C (stereo not given) | 9.3µM* | 0% | -21% | 27% | 10% | 10
Cc1ccnc(NCc2ccccc2O)c1 | -7% | 9% | -6% | 2% | -5% | -14
CN1CCN(CC(O)Cn2c3ccccc3c3ccccc32)CC1 (stereo not given) | u | -2% | -9% | u | 0% | -30
CCC1=C(OC(=O)N(CC)CC)N2C(=O)OC(=NCC(=O)OC)[C@]2(C)[C@H]2C1=CC[C@H]1C(=O)NC(=O)[C@H]12 | u | 45% | -9% | 9% | 1% | -11
O=C(NCCCN1CCOCC1)c1ccc2c(c1)N(Cc1ccccc1F)C(=O)c1ccccc1S2=O (stereo not given) | -24% | 15µM* | 0% | -13% | 6% | -37
CCS(=O)(=O)N1CCCC(C(=O)c2ccc(OC)cc2C)C1 (stereo not given) | 11% | 30% | 2% | u | -1% | -40
COc1cccc(CNC(=O)CCc2c(C)nc3c4c(C)cc(C)nc4nn3c2C)c1 | x | x | -5% | x | x | 66
CC(C)Oc1ccc(S(=O)(=O)N2CCCCC2)cc1NC(=O)CN1C(=O)NC2(CCCC2)C1=O | 12µM* | u | -4% | u | -5% | -15
O=C(/C=C/c1ccccc1)Oc1cccc2cccnc12 | 4.7µM* | 3.7µM* | 0% | -30% | -6% | -38
CCCn1c(NC(=O)c2ccc(Cl)c(S(=O)(=O)N3CCCC3)c2)nc2ccccc21 | 5.9µM* | 5.2µM* | -3% | 2.5µM* | 11% | -63*
c1cc2c3c(cccc3c1)NC1(CCCCCC1)N2 | u | x | u | 2% | 0% | 47
Cc1ccc(-c2onc3ccc(C=O)cc23)cc1 | x | 194% | 45µM* | 29% | -7% | 19
CN1C(=O)/C(=C/c2ccccc2Cl)Sc2ccc(C(=O)N3CCCC3)cc21 | u | 40% | 11% | u | -4% | u
COc1cccc(NC(=O)c2oc3ccccc3c2NC(=O)c2ccc(OC(C)C)cc2)c1 | x | x | 5% | x | x | 53
COc1cc2c(c(OC)c1OC)C(=O)CC2 | -4% | u | -9% | 20% | 0% | 24
O=C(NCCc1ccccc1)c1ccc(CSc2nc3ccncc3n2Cc2ccccc2)cc1 | x | x | 8% | x | x | 29
O=C(CCCCCNC(=S)Nc1ccc(Cl)cc1)C[N+](=O)[O-] | 0% | -23% | -23% | -16% | 0% | 24
Cc1ccccc1Cc1c(C)nc2nc(SCC(=O)NCc3ccco3)nn2c1C | -14% | 7% | 25µM* | u | 0% | 0
Cc1cnc(C(=O)OC(C(=O)Nc2cc(C(F)(F)F)ccc2Cl)c2ccccc2)cn1 (stereo not given) | 15µM* | 10µM* | -7% | 4% | -6% | -6
O=C1C(=C(I)I)c2ccccc2-c2ccccc21 | x | x | x | 8.9µM* | x | -100*
O=C(CS(=O)(=O)c1ccccc1)N1CCc2ccccc21 | 54% | 0.83µM* | -2% | -1% | -2% | 75
O=C(NC1CCCCCC1)c1c(O)c2cccc3c2n(c1=O)CCC3 | 4% | 7%[5.75 µM] | 0% | 7% | -3% | x
